Screening data from PubChem BioAssay.
Most compounds without a hit are left out; they make up all but 3.6% or so of the library.
D1 PAM = Potentiators of Human D1 Dopamine Receptor: qHTS | D(1A) dopamine receptor (Homo sapiens), P21728 | HEK293 TREx D1 cells, calcium flux, dopamine EC20 potentiation | potentiation, % at 10 µM | 0.036% of 360,000 active; in the data active means potentiation above about 30%; further: 0% is about no effect
D1 antagonist = Antagonist of Human D 1 Dopamine Receptor: qHTS; D(1A) dopamine receptor (Homo sapiens), P21728; HEK293 TREx D1 cells, calcium flux, dopamine EC80; hits give low values; activity change, negative = inhibition, % at 10 µM; 3.2% of 360,000 active; AID 504652, 2011; in the data active means activity change below about -30%; further: on the % scale 0 is the no-effect control and ±100 the full control effect
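After overnight tetracycline induction at 30 C, force-coupled D1 HEK293 cells took up a no-wash calcium dye at room temperature. Compounds were added and monitored 180 s, and the response to EC80 dopamine was then recorded.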
TRHR enhancer = qHTS for Small Molecule Agonists and Allosteric Enhancers of Human TRH Receptor: Primary Screen for Enhancers; 0.66% of 360,000 active; TRHR cells, fluo-8 calcium fluorescence, EC20 TRH enhancement; AID 493056, 2011; enhancement, % at 2 µM; Thyrotropin-releasing hormone receptor (Homo sapiens), P34981; in the data active means enhancement above about 30%; further: 0% is about no effect
Target sequence (P34981 whole entry, looked up): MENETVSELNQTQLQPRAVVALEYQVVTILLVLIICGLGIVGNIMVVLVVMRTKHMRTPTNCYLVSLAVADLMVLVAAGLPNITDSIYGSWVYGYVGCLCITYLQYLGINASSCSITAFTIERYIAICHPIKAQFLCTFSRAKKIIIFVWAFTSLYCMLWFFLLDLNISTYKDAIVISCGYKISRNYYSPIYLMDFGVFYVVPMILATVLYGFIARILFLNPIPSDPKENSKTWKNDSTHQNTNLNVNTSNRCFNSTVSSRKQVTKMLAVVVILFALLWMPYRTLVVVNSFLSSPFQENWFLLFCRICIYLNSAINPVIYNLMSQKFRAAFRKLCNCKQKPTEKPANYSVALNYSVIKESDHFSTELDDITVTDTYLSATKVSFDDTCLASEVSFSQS
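Enhancer read-out: after compound pinning and an initial kinetic agonist-mode read, an EC20 of TRH (10 nM final) was injected and fluo-8 calcium signal (Ex 480/Em 530) followed at 1 s/cycle for 100 cycles in TRHR-expressing cells.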
LDHA block = qHTS assay for inhibitors of human lactate dehydrogenase; activity change, % (values are at about 110 or 230 µM); 0.15% of 480,000 active; AID 1347041, 2019; purified LDHA, NADH/diaphorase-resazurin fluorescence; hits give low values; L-lactate dehydrogenase A chain (Homo sapiens), P00338; in the data active means activity change below about -30%;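 further: plate controls were DMSO wells for no effect and wells without enzyme for full effect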
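Resorufin fluorescence (ex540/em590), read at 0 and 20 min after diaphorase/resazurin addition, reports the NADH left after a 5 min room-temperature reaction of 2 nM human LDH5 with 0.06 mM NADH and 0.2 mM pyruvate.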
TRHR agonist = qHTS for Small Molecule Agonists and Allosteric Enhancers of Human TRH Receptor: Primary Screen for Agonists; Thyrotropin-releasing hormone receptor (Homo sapiens), P34981; 0.18% of 360,000 active; activation, % at 2 µM; AID 493084, 2011; TRHR cells, calcium flux fluo-8, FDSS agonist mode; further: 0% is about no effect
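TRHR-expressing cells, plated overnight in medium with 10% serum, were loaded with fluo-8 calcium dye at room temperature. After a 10 s baseline, library compound was pin-added and calcium release was recorded kinetically (ex 480/em 530) as agonist response.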
D1 ag = Allosteric Agonists of the Human D1 Dopamine Receptor: qHTS; D(1A) dopamine receptor (Homo sapiens), P21728; HEK293 T-REx D1 cells, calcium flux, agonist mode; activation, % at 2 µM; 1% of 360,000 active; AID 504660, 2011; further: 0% is about no effect
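Agonism was scored from calcium flux recorded over 180 s (1 read/s) after pintool compound addition, following a 10-cycle baseline. Cells were inducible force-coupled HEK293 TREx D1, plated overnight at 30 C and loaded with no-wash calcium dye.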
* marks the source's active call; other numbers are inactive results; · = no result given; ! = not confirmed by another sample. Unless noted, no stated cut-off is given here; in the data, active means activation above about 30%; inactive means the rest.

SMILES | D1 PAM | D1 antagonist | TRHR enhancer | LDHA block | TRHR agonist | D1 ag
COc1ccccc1N1C(=O)C2C(C(=O)c3ccccc3)=NN(c3ccccc3)C2C1=O (stereo unspecified) | 0 | -18 | 3 | -8 | 18 | 35*
NC(=O)c1ccccc1 | -10 | -99* | 5 | -6 | 0 | 2
COC(=O)c1ccccc1NC(=O)C1CCN(C(=O)c2ccc(OC)cc2)CC1 | -13 | -33* | -5 | -3 | 0 | 1
Nc1nccnc1C(=O)NCCc1ccsc1 | · | · | · | 0 | · | ·
CCC(Sc1nc2ccccc2c2nc(CCn3c(C)nc4ccccc43)nn12)C(=O)Nc1ccc(F)cc1 (stereo unspecified) | -4 | -42* | 2 | -4 | 0 | 1
CC(C)c1nnc(NC(=O)c2cc(=O)[nH]c3ccccc23)s1 | · | · | · | 8 | · | ·
CCNc1nc(NCC)nc(Nn2cnnc2)n1 | -8 | -38* | 6 | -4 | 0 | 2
CCCNC(=O)c1ccc(N2CCC3(CC2)CC(c2cccc(Br)c2)=NO3)c([N+](=O)[O-])c1 | -6 | -44* | 9 | -1 | 0 | 1
CCOc1ccccc1CNC(=O)CCCn1ncn2c(cc3occc32)c1=O | -2 | -40*! | -4 | 0 | 0 | 1
CNc1ccc2c3c(cccc13)C(=O)N(C)C2=O | -18 | -38* | 47* | 1 | 262* | 338*
CCOC(=O)N1CCC(NS(=O)(=O)c2ccc(C)cc2)CC1 | -4 | -39* | 0 | 2 | -2 | 6
NC(=O)C1=C(Nc2ccc(Br)cc2F)c2ccccc2S1(=O)=O | · | · | · | 0 | · | ·
O=C(Nc1cc(Cl)cc(Cl)c1)C1CC(=O)N(C2CCCCC2)C1 (stereo unspecified) | · | · | · | 0 | · | ·
COc1ccc(NC(=O)CCC(=O)N/N=C/c2ccncc2)cc1 | -5 | -64* | 1 | -3 | 1 | 2
CC(=O)Oc1ccccc1C(=O)Oc1ccc(F)cc1 | · | · | · | -3 | · | ·
CC(C)c1c(C(=O)N/N=C/c2ccc(C(F)(F)F)cc2)nnn1-c1nonc1N | 9 | 8 | 1 | 1 | -1 | 253*
COc1cc(NC(=O)c2cc(OC)c(OC)c(OC)c2)c2ncccc2c1 | · | · | · | 1 | · | ·
CCc1ccc(-c2cc(C(=O)N/N=C/c3c[nH]c4ccccc34)[nH]n2)cc1 | -6 | -14 | 36* | -5 | 0 | 3
COc1cccc(CNC2CCCCCC2)c1OC | · | · | · | 1 | · | ·
COc1ccc(-n2c(COc3ccc4ccccc4c3)nnc2SCC(=O)NCc2ccco2)cc1 | -6 | 0 | 19 | -2 | 2 | 13
CC(C)NC(=O)Cn1c(=O)n(-c2ccccc2)c(=O)c2sccc21 | · | · | · | -41* | · | ·
Cc1ccc(S(=O)(=O)N2CCN(C(C)c3nc4ccccc4c(=O)[nH]3)CC2)cc1 (stereo unspecified) | · | · | · | 1 | · | ·
O=C(c1cc(COc2ccc(F)cc2Cl)on1)N1CCN(C2CCCC2)CC1 | -3 | -44* | 5 | -2 | -1 | 15
Cc1cn(CC2COC(C)(C)O2)c(=O)[nH]c1=O (stereo unspecified) | -3 | -30* | 9 | -7 | 1 | 3
CCN(CC)c1ccc(C(=O)O)cc1 | 5 | -6 | 0 | -3 | 0 | 4
CCc1ccccc1NC(=O)Cn1c2ncccc2c(=O)n1-c1ccccc1 | -8 | -45* | 25 | -3 | -1 | 5
CCOC(=O)C1=NN(C(=O)c2ccccc2)C(O)(c2ccc(C)cc2)C1 (stereo unspecified) | 8 | -12 | -7 | -5 | 0 | 19
CSc1ccc(N2CC(C(=O)N(C)Cc3cnn(Cc4ccccc4)c3)CC2=O)cc1 (stereo unspecified) | · | · | · | 4 | · | ·
CNCCCCOc1ccccc1-c1ccccc1 | -6 | -48* | 10 | -22 | 1 | 38*
